# HIF act: HIF pathway transcriptional activation | U2OS HRE-luciferase reporter, luminescence; normalized: DMSO 0%, desferrioxamine 100% | activation, % at 7.5 µM (by protocol) | 300,000 tested, 0.32% active | AID 1910;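 active = mean activation of at least 10% of the iron chelator positive control signal, with at least half of replicates also reaching 10%; inconclusive = mean and replicate majority disagree about reaching 10%; inactive = mean and most replicates under 10%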
# AHR act: human AHR activation; AHR-responsive luciferase reporter cells, luminescence; activation, % at 5 µM; 320,000 tested, 2.5% active; AID 2796; in the data active = activation above about 47%;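 also: 0% = vehicle wells and 100% = reference agonist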
# Target sequence (P35869 whole entry, looked up): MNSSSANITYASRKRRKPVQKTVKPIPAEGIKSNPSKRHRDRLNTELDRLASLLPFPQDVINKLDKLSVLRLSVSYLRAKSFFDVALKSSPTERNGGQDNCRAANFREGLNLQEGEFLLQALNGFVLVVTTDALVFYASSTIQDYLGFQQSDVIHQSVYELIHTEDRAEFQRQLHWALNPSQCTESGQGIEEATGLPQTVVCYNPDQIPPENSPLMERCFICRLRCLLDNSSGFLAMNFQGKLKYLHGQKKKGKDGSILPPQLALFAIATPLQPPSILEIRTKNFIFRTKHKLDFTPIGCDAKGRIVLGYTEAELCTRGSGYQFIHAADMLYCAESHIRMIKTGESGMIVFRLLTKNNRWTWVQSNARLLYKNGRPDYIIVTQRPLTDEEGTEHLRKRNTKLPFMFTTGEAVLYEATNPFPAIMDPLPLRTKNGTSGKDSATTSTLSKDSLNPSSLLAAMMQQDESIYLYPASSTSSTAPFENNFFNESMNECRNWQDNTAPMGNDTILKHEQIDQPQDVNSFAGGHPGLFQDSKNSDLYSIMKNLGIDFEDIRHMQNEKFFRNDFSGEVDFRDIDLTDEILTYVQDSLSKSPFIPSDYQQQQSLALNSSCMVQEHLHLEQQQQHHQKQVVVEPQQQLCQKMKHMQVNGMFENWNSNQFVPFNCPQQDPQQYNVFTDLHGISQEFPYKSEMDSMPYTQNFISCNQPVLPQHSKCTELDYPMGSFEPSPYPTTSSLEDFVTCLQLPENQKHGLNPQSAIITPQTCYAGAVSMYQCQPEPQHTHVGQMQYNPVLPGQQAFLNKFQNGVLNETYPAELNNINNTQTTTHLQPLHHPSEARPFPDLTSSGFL
# sPLA2-III inh: Blocks human group III sPLA2 activity. Q9NZ20. QFRET BODIPY PC-A2 liposome hydrolysis, fluorescence. inhibition, % at 12.2 µM. 370,000 tested, 0.56% active;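 active = inhibition above mean plus 3 SD of compounds lying within the high and low control bounds, cut at about 19% in these data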;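 also: 0% = median of test compound wells and 100% = no enzyme DMSO wells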
# PLC-gamma1 inh: blocks human PLC-gamma1 enzyme activity; P19174; purified PLC-gamma1, fluorogenic substrate, fluorescence; AID 720700; 370,000 tested, 0.84% active; inhibition, % at 12.2 µM; in the data active = inhibition above about 9.5%
# Yeast superoxide: caloric restriction mimetics inhibiting age-related superoxide in yeast; S. cerevisiae aged cells, superoxide DHE fluorescence; hits give low values; superoxide response (% of plate mean), % at 10 µM; AID 2690; 330,000 tested, 0.18% active;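 active = superoxide response under a set limit, about three screen SD below normal, cut at about 65% in these data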;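 also: yeast aged for seven days with compound at 30 °C before DHE staining; 100% = average MFI of all compound-treated wells on the plate with controls excluded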
# PLC-beta3 inh: inhibitors of human phospholipase C beta3 | AID 720704 | 370,000 tested, 0.18% active | Purified PLC-beta3, fluorogenic substrate, fluorescence | inhibition, % at 12.2 µM; in the data active = inhibition above about 11%;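 also: 0% = median of compound wells on plate and 100% = full blocker control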
# The depositor's hits bear a star; i = inactive; ? = inconclusive; nt = no result shown. Rows were chosen to be rich in hits. Some 3.9% of all compounds tested hit in one or more screens of this group.
SMILES,HIF act,AHR act,sPLA2-III inh,PLC-gamma1 inh,Yeast superoxide,PLC-beta3 inh
CCOC(=O)[C@@]12CN(C(=O)OC(C)(C)C)CC=C1N(Cc1ccc(OC)cc1)C(=O)[C@H]2CC(=O)NCCCCc1ccccc1,nt,nt,-19,1,nt,3
CCc1ccc2oc(-c3cc(N)ccc3O)nc2c1,1,74*,6,-113,114,-165
CC(C)(C)C(=O)[C@@H]1[C@@H]2C(=O)N(C3CCCCC3)C(=O)[C@@H]2[C@H]2c3ccccc3C=CN12,nt,93*,-26,-27,123,-37
Brc1ccc(-c2nc(-c3ccccn3)no2)o1,-2,51*,6,3,103,0
CCn1nc(C)c(/C=N/NC(=O)c2c[nH]c3ccccc23)c1C,2,99*,7,-2,101,-1
O=C(NCc1ccco1)c1cc(-c2ccc(F)cc2)on1,5,-3,-2,-4,97,-1
N#Cc1ccc(NC(=O)OC2CC3CC2[C@H]2CCCCN2C3)cc1 (some centres not stated),nt,nt,4,-4,nt,-2
CC(=O)c1cc2c(cc1N/C(=N/S(=O)(=O)c1ccccc1)c1ccc(Cl)cc1)OCO2,0,94*,-4,-4,96,-11
NS(=O)(=O)c1ccc(NC(=O)CSc2n[nH]c(=O)n2C2CC2)cc1,nt,-2,-5,2,90,3
CC1(C)CC(=O)C/C(=N/Nc2nc3ccccc3s2)C1,1,23,-18,-47,103,-65
CCNC(=O)Nc1ccc2c(c1)C(=O)N(C)[C@H]1CC[C@@H](CC(=O)OC)O[C@H]1CO2,nt,nt,1,0,nt,2
CCN(CC)c1ccc(NC(=O)c2ccccc2)cc1S(=O)(=O)Nc1ccccc1OC,0,35,-20,-4,83,-2
Cc1ccc(-c2nc(SCC(=O)NCC3CCCO3)c(-c3ccccc3)[nH]2)cc1 (configuration not stated),0,70*,-2,0,90,-1
CC1C/C(=N/Nc2nc3ccccc3[nH]2)CC(C)(C)C1 (configuration not stated),3,89*,2,-9,81,-11
COc1ccc(Cl)cc1NC(=O)NCC1CCN(Cc2cc(C)ccc2C)CC1,0,1,-6,3,104,-3
Cc1ccc(S(=O)(=O)c2c(C)cc(C)nc2N2CCCCC2)cc1,-1,nt,-3,-2,nt,3
CC1(C)Cc2ccccc2-c2nc(NCCCO)[nH]c(=O)c21,0,1,-9,i,96,i
COc1ccc2c3n([n+]([O-])c2c1)CCN=C3c1cc(Cl)c(N)c(Cl)c1,nt,69*,4,-18,85,-22
COc1cc(NC(=S)Nc2ccccn2)cc(OC)c1,1,74*,4,-1,95,1
NC(N)=NN=C1CCC(c2ccccc2)CC1 (configuration not stated),0,7,0,0,112,4
Cc1ccc(CSc2sc(C(=O)c3ccccc3)c(N)c2C#N)cc1,0,10,6,-3,95,-3
O=C(CSc1nnc(-c2cccnc2)n1-c1ccc(Cl)cc1)c1ccc2ccccc2c1,nt,nt,-11,-3,nt,-3
Cc1cc(Br)c2nc(-c3ccc(F)cc3)c(Cc3cccc(Cl)c3)n2c1,nt,nt,-4,-5,nt,-5
Cc1ccccc1NC(=O)c1ccccc1O,408*,6,-3,-7,97,-8
O=C(NCc1ccc(F)cc1)C1CCC(CNc2c(N3CCCCC3)c(=O)c2=O)CC1 (configuration not stated),0,-1,3,3,63*,-8
SMILES,HIF act,AHR act,sPLA2-III inh,PLC-gamma1 inh,Yeast superoxide,PLC-beta3 inh
COc1ccc(N=CC2=C(Nc3ccc(OC)cc3)c3c(C)nn(-c4ccccn4)c3CC2)cc1,nt,11,nt,nt,116,nt
CCOc1ccc(NC(=S)Nc2ccc(Br)cc2Cl)cc1,0,0,6,4,94,3
Cc1ccc(-n2nc(C)c3c2OC(N)=C(C#N)C3c2ccco2)cc1 (configuration not stated),0,63*,-12,-6,95,-13
O=C(Nc1nc2c(F)cc(F)cc2s1)c1ccccn1,10*,26,7,-4,126,-15
CCOC(=O)C1CCCN(C(=O)c2ccc3c(c2)C(C)(C)CCC3(C)C)CC1 (configuration not stated),nt,nt,0,1,nt,7
O=C(O)c1ccccc1N/N=C/c1cc(Br)cc(Br)c1O,3,49*,-3,-11,100,-16
Cc1ccc(S(=O)(=O)N2CC[C@@]3(Cc4ccccc4)Cc4ccccc4C[C@@H]23)cc1,nt,nt,-6,5,nt,3
Cn1cc(CC(=O)N2CCN(c3ccccc3F)CC2)c2ccccc21,0,3,-37,-5,104,-48
S=c1[nH]c(-c2ccccc2)cn1/N=C/c1ccc(Br)cc1,2,54*,0,-30,82,-49
Brc1ccc(-c2nc(-c3ccncc3)no2)o1,2,16,1,0,87,2
COc1cc(NC(=O)c2ccc(C)cc2)c(OC)cc1NC(=O)CN1CCOCC1,2,30,-1,-3,87,-3
COc1ccc(/C=C/C(=O)NC(=S)Nc2cc3oc4ccccc4c3cc2OC)cc1,0,18,4,2,111,1
c1cc2c3c(cccc3c1)NC1(CCC3(CC1)Nc1cccc4cccc(c14)N3)N2,-11,49*,1,-12,84,-14
COc1ccccc1NC(=O)c1cccnc1,1,68*,5,2,85,2
CN1CCN(c2ccccc2NC(=O)c2ccc(-c3cccc(Cl)c3)o2)CC1,0,61*,-8,-30,91,-52
CC(NC(=O)c1cc2c(s1)CS(=O)(=O)C2)c1ccccc1 (configuration not stated),125*,0,6,-2,97,-9
CCOC(=O)c1[nH]c2ccccc2c1NC(=S)Nc1cccc(C)c1C,2,56*,5,-21,133,-30
CCC(=O)Nc1ccc2c(c1)C(=O)c1ccccc1C2=O,2,69*,5,-19,147,-30
COc1ccc(-c2cc(C(=O)NNC(=S)NC(=O)c3c(-c4ccccc4)noc3C)[nH]n2)cc1,0,0,24*,0,100,-2
COc1cccc(/C=N/NC(=O)c2cc3c(OC)cccc3[nH]2)c1OC,0,54*,-13,-72,98,-94
C=CCn1c(SCC(=O)NCC2CCCO2)nc2c([nH]c3ccccc32)c1=O (configuration not stated),-1,55*,0,6,108,-3
O=C(O)/C=C\C(=O)NCc1ccccc1,0,-4,5,0,93,1
COC(=O)c1nccc2c1[nH]c1ccccc12,0,15,0,-105,103,-122
CCOc1ccccc1NC1=NC2CS(=O)(=O)CC2S1 (configuration not stated),0,-1,2,-1,80,-18
COc1ccc(Cl)cc1NC(=O)C/C(C)=N/NC(=O)CC#N,2,72*,-19,0,91,0
Cc1noc(C)c1S(=O)(=O)N(C)C[C@@H]1OCc2cn(nn2)CCCC(=O)N([C@@H](C)CO)C[C@H]1C,nt,nt,5,12*,nt,9
